assay: modulators of CIT2-GFP expression in yeast, confirmation, S. cerevisiae, GFP fusion, cherry picks, mother/daughter gates (AID 2274); details: S. cerevisiae CIT2-GFP strain, flow cytometry, 3 h; measured here: daughter cell gate; at 10 µM; stronger effect = higher value

Row | Compound | GFP response, % of DMSO [%]
1 | O=C(CCC(F)(F)F)N1CCC(CO)(CCc2ccccc2)CC1 | 106
2 | O=C(Nc1cc(Sc2ccccn2)cc([N+](=O)[O-])c1)c1cccc(F)c1 | 95.8
3 | CC(=O)Nc1cccc(/C(C)=N/NC(=O)c2ccccc2Cl)c1 | 101
4 | Cc1cc(Br)c2c(c1)/C(=C/C(=O)c1cccs1)C(=O)N2 | 93.7
5 | N=C1S/C(=C\c2ccco2)C(=O)N1c1nccs1 | 108
6 | Cc1cc(NC(=O)c2cccnc2Cl)ccc1NC(=O)c1cc2ccccc2o1 | 97.4
7 | COc1ccc2c(/C=C/c3cc[n+](C)cc3)c[nH]c2c1 | 169
8 | C/C(=N\NC(=O)COc1ccccc1-c1ccccc1)c1ccccn1 | 106
9 | CC(=O)c1cc(NC(=O)c2ccc(C)cc2)c(=O)oc1C | 100
10 | O=C(Cc1ccc(Cl)cc1)NNC(=S)NC(=O)c1cccs1 | 115
11 | COc1ccc(NC(=O)Nc2ccon2)c(OC)c1 | 99.2
12 | O=S(=O)(c1ccc(Oc2ccc(Br)cc2)cc1)N1CCOCC1 | 96.4
13 | Cc1cccn2c(=O)c(/C=C(\C#N)C(=O)NCc3ccco3)c(N3CCCC(C)C3)nc12 (stereo not given) | 100
14 | CCS(=O)(=O)Nc1cccc(C2=NN(S(C)(=O)=O)C(c3ccccc3)C2)c1 (stereo not given) | 112
15 | Cc1ccc(C(C(=O)NC2CCCCC2)N(CCCN2CCOCC2)C(=O)c2snc(C(N)=O)c2N)cc1 (stereo not given) | 98.3
16 | O=C(O)C1CCN(S(=O)(=O)c2ccc(Oc3ccccc3)cc2)CC1 | 100
17 | CCCC(=O)Nc1ccc(C(=O)/C=C/c2ccc(SC)cc2)cc1 | 94.8
18 | Cc1cccc(CS(=O)(=O)c2ncc(Cl)c(C(=O)NCc3ccc4c(c3)OCO4)n2)c1 | 105
19 | Cc1nnc(NC(=O)c2ccc(S(=O)(=O)N(C)Cc3ccccc3)cc2)o1 | 101
20 | Clc1cnc(N/N=C/c2cccs2)c(Cl)c1 | 110

Row | Compound | GFP response, % of DMSO [%]
21 | CC1CCCN(CCCNC(=O)C2CCN(S(=O)(=O)N3CCC4(CC3)OCCO4)CC2)C1 (stereo not given) | 106
22 | Clc1ccc(OCCn2cnc3ccccc32)c(Cl)c1 | 80.7
23 | O=C(O)c1ccn2c(C(=O)c3ccccc3)c(-c3ccccc3)cc2c1 | 95.4
24 | CC(=O)Oc1ccc(N2C(=O)C3C4C=CC(CO)(O4)C3C2=O)cc1 (stereo not given) | 112
25 | COc1ccc(/C=C/C(=O)c2ccc(Cl)cc2)c(OC)c1 | 99.1
26 | O=C(CN1C(=O)c2cccc3cccc(c23)C1=O)N1CCCCCC1 | 101
27 | COC(=O)c1ccc(CS(=O)(=O)c2ccc(F)cc2)o1 | 99.3
28 | O=C(c1cccc(COCC(F)(F)C(F)F)c1)N1CCN(c2ccccc2)CC1 | 96.4
29 | COc1ccccc1N=Cc1nc(-c2ccccc2)oc1OC(C)=O | 88.4
30 | CNC(=O)c1c(O)c2cccc3c2n(c1=O)CC3 | 90.9
31 | O=[N+]([O-])c1cc(S(=O)(=O)C(F)(F)F)ccc1Sc1nc2ccccc2s1 | 105
32 | CN(C)c1ccc(/C=C/c2cc[n+](C)cc2)cc1 | 129
33 | O=c1oc(/C=C/c2ccc([N+](=O)[O-])s2)nc2ccccc12 | 180
34 | Cc1ccc(Sc2ncnc3onc(C)c23)cc1 | 105
35 | COc1ccc(C(=O)c2no[n+]([O-])c2C(=O)c2ccc(OC)cc2)cc1 | 77.1
36 | CCN(CC)CCCN(Cc1cc2cc3c(cc2[nH]c1=O)OCO3)C(=S)Nc1ccccc1 | 103
37 | COc1ccc(-c2cc(C(F)(F)F)nc(N3CCOCC3)n2)cc1OC | 114
38 | O=c1/c(=C/c2cccc3ccccc23)sc2ncnn12 | 122
39 | Cc1ccccc1NC(=O)c1ccccc1O | 97.4
40 | COc1ccccc1-c1noc(-c2cc(OC)c(OC)c(OC)c2)n1 | 96.5
